Bioassay records (PubChem BioAssay)
A selection: hits, their analogues and other compounds. The true share with any hit is near 2.3%.
CHRM1 PAM: human M1 muscarinic receptor positive allosteric modulators, primary screen, CHO-K1 cells, Fluo-8 calcium fluorescence, 1536-well; Muscarinic acetylcholine receptor M1 (Homo sapiens), P11229; CHO-K1 hM1, ACh EC20; 0% = ACh EC20, 100% = maximal ACh; activation, % at 3 µM; hit rate 0.088% among 360,000; AID 588819, 2011; in the data active = activation above about 19%, passing the limit was not always enough
Target sequence (P11229 whole entry, looked up): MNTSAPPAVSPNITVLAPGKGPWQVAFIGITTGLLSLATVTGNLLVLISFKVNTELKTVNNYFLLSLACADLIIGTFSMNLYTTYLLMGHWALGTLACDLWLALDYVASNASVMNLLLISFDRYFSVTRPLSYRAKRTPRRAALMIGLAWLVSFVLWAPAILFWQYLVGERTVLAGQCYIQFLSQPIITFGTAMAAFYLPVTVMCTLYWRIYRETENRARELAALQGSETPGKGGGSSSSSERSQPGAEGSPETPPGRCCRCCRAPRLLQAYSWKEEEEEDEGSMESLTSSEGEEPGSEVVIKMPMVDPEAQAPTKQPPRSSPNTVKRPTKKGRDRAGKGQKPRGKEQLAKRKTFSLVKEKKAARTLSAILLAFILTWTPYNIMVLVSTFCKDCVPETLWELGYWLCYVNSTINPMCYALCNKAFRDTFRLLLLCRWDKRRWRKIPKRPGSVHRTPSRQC
M1 PAM parental: nonselective calcium activators in parental CHO-K1 cells, primary screen, counter-screen for M1 PAM project, cell-based, Fluo-8 calcium fluorescence, full deck, 1536-well; hit rate 0.02% among 360,000; activation, % at 3 µM; ATP EC20; 0% at ATP EC20, 100% at ATP max;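 active = activation above the run cutoff, the mean activation of all test compounds plus 3 SD, cut at about 40% in these data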;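 note: peak over basal fluorescence ratio in a 140 s read after ATP addition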
CHO-K1 Ca antag: M1 antagonist counterscreen hit in parental CHO-K1 cells. ATP-induced calcium, Fluo-8 fluorescence. hit rate 0.6% among 360,000. AID 602250. inhibition, % at 3 µM;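 active = inhibition above a per-plate cutoff, the plate's mean sample inhibition plus 3 SD, cut at about 24% in these data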
CHRM1 agonist: human M1 muscarinic receptor agonists, primary screen, Fluo-8 calcium fluorescence, CHO-K1 cells, HTS; Muscarinic acetylcholine receptor M1 (Homo sapiens), P11229; CHO-K1 hM1, agonist mode; 0% DMSO, 100% acetylcholine EC100; activation, % at 3 µM; hit rate 0.33% among 360,000; AID 588814, 2011;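 active = activation above the run's mean compound activation plus 3 SD, cut at about 16% in these data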;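 note: peak over basal fluorescence ratio within a 140 s kinetic read after compound addition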
M1 antag: human M1 muscarinic receptor antagonists, primary screen, CHO-K1 cells, Fluo-8 calcium fluorescence, 1536-well. Muscarinic acetylcholine receptor M1 (Homo sapiens), P11229. CHO-K1 hM1, ACh EC80 antagonist. inhibition, % at 3 µM. hit rate 1.3% among 360,000;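 active = percent inhibition above its own plate's cutoff, namely the mean of that plate's compound wells plus 3 SD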;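 note: peak over basal fluorescence ratio during 140 s after agonist addition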
M1 ag parental: counter-screen for M1 agonists: effect in parental CHO-K1 cells; activation, % at 3 µM; hit rate 0.48% among 360,000; AID 602248, 2012; Fluo-8 calcium fluorescence; scaled to maximal ATP response, vehicle zero; in the data active = activation above about 15%;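 note: untransfected CHO-K1 host cells lacking M1 receptor as counterscreen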
Of the large screens only hits and unclear results are named; the others gave an inactive call.

O=C(Nc1nc2c(s1)CN(Cc1ccccc1)CC2)C1CCC1	M1 antag 45.6
CC(C)CN1C(=S)SC(C)(C)C1n1oc(=O)n(-c2ccc(Cl)cc2)c1=O (stereo not drawn)	M1 antag 51
CC(=O)Cc1nsc(NC(=O)c2cn(-c3ccccc3)nc2-c2ccc(Br)cc2)n1	CHO-K1 Ca antag 25
CCOc1ccc(C(C(=O)NCC2CCCO2)N(C(=O)c2snc(C(N)=O)c2N)c2ccccc2F)cc1 (stereo not drawn)	CHO-K1 Ca antag 39.6
CN1C(=O)c2ccc(N3CCCC3)cc2C1=O	none
O=C(NCC1CCCO1)C1CCN(C2CCN(C(=O)CC3CCCC3)CC2)CC1 (stereo not drawn)	CHO-K1 Ca antag 27
C[n+]1c(-c2ccccc2)cc2c(=Cc3ccccc3)c3ccccc3n21	M1 antag 45.7
CCc1nc(SCC(=O)NCCc2ccccc2)c2oc3ccccc3c2n1	none
CCC(C)c1ccccc1OCCOCCN1CCCC1 (stereo not drawn)	none
COc1ccc(CC(=O)NC(=S)Nc2cccc(C)c2)cc1	CHRM1 agonist 26
CC(CCc1ccccc1)NC(=O)c1ccccc1Cl (stereo not drawn)	none
O=C(c1ccc(N2C(=O)CCC2=O)cc1)N1CCCSC1=Nc1ccccc1	none
CC(CCN1C(Nc2ccccc2)=NC[C@@H]1Cc1ccccc1)c1ccccc1 (stereo partly drawn)	M1 antag 36.7
Cc1cccc(CN2C(=O)/C(=C\c3ccc(C(=O)NCCN4CCOCC4)cc3)Sc3ccccc32)c1	M1 antag 33
CC(C)CSC1=NSC2=NC(=O)/C(=C\c3ccccc3)C(=N)N12	none
O=C(CC1NCCc2ccccc21)Nc1ccccc1 (stereo not drawn)	none
COc1ccccc1Cc1c(C2CCCCC2)nc2cc(C)c(Br)c(C)n12	none (no result: CHRM1 PAM, CHRM1 agonist, M1 antag)
CC(=O)C1=C(C)OC(N)=C(C#N)C1c1cc2cc(C)c(C)cc2nc1Cl (stereo not drawn)	none
NC(=O)c1nsc(C(=O)N(c2ccccc2F)C(C(=O)NCc2ccc(F)cc2)c2ccc(O)cc2)c1N (stereo not drawn)	M1 antag 36.7
CCCCC1Cc2[nH]c(=S)[nH]c(=O)c2C(c2ccc(F)cc2)O1 (stereo not drawn)	none
Cc1cc2ccccc2cc1C(=O)c1ccccc1	CHRM1 PAM 28
Cc1ccc(C(=O)N2CCN(c3ccc(NC(=S)NC(=O)Cc4ccccc4)cc3)CC2)cc1	CHO-K1 Ca antag 24, M1 ag parental 21
CCC(=O)Nc1nnc(Cc2ccccc2)s1	none
CC(=O)Nc1ccc(S(=O)(=O)N(CC(=O)NCC2CCCO2)Cc2ccccc2Cl)cc1 (stereo not drawn)	none
O=C1NC[C@H](CCCCN2CCN(Cc3ccccc3)C(=O)C2=O)N(Cc2ccccc2)C1=O	none (no result: CHRM1 PAM, CHRM1 agonist, M1 antag)
Cc1sc2ncnc(NCc3ccccc3)c2c1C	none
CCCSC(=S)c1c(C)[nH]n(-c2ccccc2)c1=O	M1 ag parental 16.0
C[n+]1c(-c2ccccc2)cc2c(=Cc3ccc([N+](=O)[O-])cc3)c3ccccc3n21	M1 antag 42.2
Cc1cc(/C=C2\C(=N)N3C(SCc4ccccc4)=NSC3=NC2=O)c(C)n1Cc1ccccc1	none
CSC1=NSC2=NC(=O)/C(=C\c3coc4ccccc4c3=O)C(=N)N12	CHRM1 agonist 44.6, M1 antag 35.4, M1 ag parental 19.8
N#Cc1c(-c2ccccc2)cc2nc3ccccc3n2c1N	none
N#CCSc1nc2ccc(N3CCCCC3)cc2c(=O)n1Cc1ccccc1	M1 antag 22
CCC(C)c1ccccc1OCCCCN1CCCC1 (stereo not drawn)	M1 antag 48
CC1Cn2c(nnc2-c2ccc(F)cc2)S1 (stereo not drawn)	CHO-K1 Ca antag 26
Nc1c2ccccc2nc2ccccc12	none
Cc1nc([N+](=O)[O-])c(N2CCN(C)CC2)n1Cc1ccccc1	M1 antag 40.5
COc1cccc(NC(=O)Nc2nnc([C@H]3C[C@H](O)[C@@H](CO)O3)s2)c1	none
Cc1ccc(NC(=O)CN2C(=O)S/C(=C\c3cc(C)n(C)c3C)C2=O)cc1	M1 antag 41
Cc1ccc2ccccc2c1C(O)c1ncc(-c2ccc(F)cc2)[nH]1 (stereo not drawn)	none
CC(=O)c1ccc(NC(=S)NC(C)CCc2ccccc2)cc1 (stereo not drawn)	M1 ag parental 15.4
CC(Oc1ccc(Br)cc1)C(=O)Nc1ccc(S(=O)(=O)Nc2nccs2)cc1 (stereo not drawn)	none
C[C@@H]1CN([C@H](C)CO)S(=O)(=O)c2ccc(Br)cc2O[C@@H]1CN(C)C(=O)NC1CCCC1	none
O=C(O)c1ccc(COc2ccc3ccccc3c2/C=C2/NC(=O)N(c3ccccc3)C2=O)cc1	none
Cc1onc(-c2ccccc2)c1C(=O)NNC(=O)c1ccccc1O	none
Cc1nc2ccccc2cc1OCc1ccc(Cl)cc1	M1 antag 22
CCOc1ccc(NS(=O)(=O)c2ccc(C(=O)N3CCCCCC3)cc2)cc1	CHRM1 agonist 22, M1 ag parental 15
CC(C)c1ccc(NC(=O)[C@@H](C)NC(=O)[C@@H]2Cc3ccccc3CN2)cc1	M1 antag 37.4
O=C(c1ccccc1)c1ccc(O)cc1O	M1 ag parental 16
N#CC1=C(N)Oc2cc(N)ccc2C1c1ccccc1Cl (stereo not drawn)	none
COc1ccc(-n2c(SCC(N)=O)nc3nc4c(cc3c2=O)COC(C)(C)C4)cc1	none
O=C(CN1CCN(C(c2ccccc2)c2ccccc2)CC1)N1N=CCC1c1ccccc1 (stereo not drawn)	M1 antag 48.0
O=C(COc1ccc(S(=O)(=O)N2CCOCC2)cc1)Nc1ccc(Br)cc1	none
CC(C)Cn1c(N)c(C(=O)COC(=O)c2cccc(F)c2)c(=O)n(C)c1=O	none
CCCCNC(=O)Cc1coc2ccc3ccccc3c12	CHO-K1 Ca antag 27.3
